In PubChem BioAssay AID1159580 (chemical genetic matrix, 2015):
Values joined by “and” are separate entries in the source; they are usually repeats but may differ in a detail not shown here. Identical values can stand only once. About 2,000 (36%) of roughly 5,500 compounds were called active. Not shown: some 18% with an inconclusive outcome. Cut-off read from the data, not from the text of the source: active = normalized growth mostly below about 0.91 (no sharp cut-off); inconclusive = no clear call, values can overlap the other calls; inactive = mostly above about 0.92. The list shows a part of the results.

Experiment: chemical genetic growth profiling, strain panel (AID 1159580);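 note: tested at 20 µM; growth read once vehicle control cultures reached saturation at 30 °C; 1 = growth at the plate median or of vehicle wells; lower values mean less growth of the strain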
Conditions: S. cerevisiae deletion strains, growth OD

Measured: normalized growth

C=C1C(=O)O[C@@H]2C[C@@]3(C)CCC[C@H](C)C3=C[C@H]12
active: locus YAL021C, strain ccr4, stronger effect = lower value 0.849 | locus YAL026C, strain drs2, stronger effect = lower value 0.718 | locus YAL030W, strain snc1, stronger effect = lower value 0.882 | locus YBL061C, strain skt5, stronger effect = lower value 0.901 | locus YBR009C, strain hhf1, stronger effect = lower value 0.733 | locus YBR023C, strain chs3, stronger effect = lower value 0.886 | locus YBR171W, strain sec66, stronger effect = lower value 0.837 | locus YBR231C, strain swc5, stronger effect = lower value 0.572 | locus YBR279W, strain paf1, stronger effect = lower value 0.88 | locus YCL011C, strain gbp2, stronger effect = lower value 0.822 | locus YCL016C, strain dcc1, stronger effect = lower value 0.849 | locus YCL061C, strain MRC1, stronger effect = lower value 0.881 | locus YCL069W, strain vba3, stronger effect = lower value 0.876 | locus YCR088W, strain abp1, stronger effect = lower value 0.896 | locus YDL040C, strain nat1, stronger effect = lower value 0.899 | locus YDL074C, strain BRE1, stronger effect = lower value 0.72 | locus YDL101C, strain DUN1, stronger effect = lower value 0.85 | locus YDL134C, strain PPH21, stronger effect = lower value 0.848 | locus YDL192W, strain arf1, stronger effect = lower value 0.758 | locus YDR001C, strain nth1, stronger effect = lower value 0.897 | locus YDR069C, strain doa4, stronger effect = lower value 0.779 | locus YDR137W, strain rgp1, stronger effect = lower value 0.267 | locus YDR159W, strain sac3, stronger effect = lower value 0.71 | locus YDR162C, strain NBP2, stronger effect = lower value 0.699 | locus YDR195W, strain ref2 1.16 [resistant] | locus YDR297W, strain sur2, stronger effect = lower value 0.855 | locus YDR318W, strain mcm21, stronger effect = lower value 0.814 | locus YDR334W, strain swr1, stronger effect = lower value 0.442 | locus YDR335W, strain msn5, stronger effect = lower value 0.875 | locus YDR388W, stronger effect = lower value 0.869 | locus YDR392W, strain spt3, stronger effect = lower value 0.127 | locus YDR502C, strain sam2, stronger effect = lower value 0.833 | locus YEL003W, strain gim4, stronger effect = lower value 0.715 | locus YEL037C, strain rad23, stronger effect = lower value 0.907 | locus YEL061C, strain CIN8 (second series), stronger effect = lower value 0.88 | locus YEL061C, strain CIN8, stronger effect = lower value 0.916 | locus YER015W, strain faa2, stronger effect = lower value 0.855 | locus YER016W, strain bim1, stronger effect = lower value 0.911 | locus YER110C, stronger effect = lower value 0.836 | locus YER155C, strain BEM2 (second series), stronger effect = lower value 0.585 | locus YER155C, strain BEM2, stronger effect = lower value 0.71 | locus YFR010W, strain ubp6, stronger effect = lower value 0.862 | locus YGL086W, strain mad1, stronger effect = lower value 0.89 | locus YGL167C, strain pmr1, stronger effect = lower value 0.848 | locus YGL173C, strain kem1, stronger effect = lower value 0.888 | locus YGL227W, strain vid30, stronger effect = lower value 0.912 | locus YGL240W, strain doc1, stronger effect = lower value 0.599 | locus YGL248W, strain PDE1, stronger effect = lower value 0.799 | locus YGL253W, strain hxk2, stronger effect = lower value 0.742 | locus YGR135W, strain pre9, stronger effect = lower value 0.801 | locus YHR013C, strain ard1, stronger effect = lower value 0.616 | locus YHR027C, strain rpn1, stronger effect = lower value 0.874 | locus YHR129C, strain ARP1, stronger effect = lower value 0.852 | locus YHR142W, strain chs7, stronger effect = lower value 0.787 | locus YHR200W, strain rpn10, stronger effect = lower value 0.876 | locus YIL066C, strain RNR3, stronger effect = lower value 0.756 | locus YIR030C, strain dcg1, stronger effect = lower value 0.903 | locus YJL092W, strain hpr5, stronger effect = lower value 0.904 | locus YJL095W, strain BCK1 (second series), stronger effect = lower value 0.894 | locus YJL115W, strain asf1, stronger effect = lower value 0.88 | locus YJL129C, strain trk1, stronger effect = lower value 0.76 | locus YJL164C, strain tpk1, stronger effect = lower value 0.809 | locus YJL166W, strain qcr8, stronger effect = lower value 0.654 | locus YJL187C, strain SWE1, stronger effect = lower value 0.903
inactive: locus YAL013W, strain DEP1, stronger effect = lower value 0.933 | locus YBR021W, strain FUR4, stronger effect = lower value 1.05 | locus YBR229C, strain ROT2, stronger effect = lower value 0.943 | locus YCL029C, strain bik1, stronger effect = lower value 0.949 | locus YDL005C, strain med2, stronger effect = lower value 0.937 | locus YDL035C, strain GPR1, stronger effect = lower value 0.895 | locus YDL185W, strain tfp1, stronger effect = lower value 0.94 | locus YDR101C, strain arx1, stronger effect = lower value 0.945 | locus YDR150W, strain NUM1, stronger effect = lower value 0.925 | locus YER111C, strain swi4, stronger effect = lower value 0.911 | locus YER167W, strain BCK2, stronger effect = lower value 0.906 | locus YGL078C, strain dbp3, stronger effect = lower value 0.981 | locus YGR252W, strain gcn5, stronger effect = lower value 0.864 | locus YHR030C, strain SLT2, stronger effect = lower value 0.927 and 1.01 | locus YHR079C, strain IRE1 (second series), stronger effect = lower value 0.936 | locus YHR079C, strain IRE1, stronger effect = lower value 0.986 | locus YHR094C, strain hxt1, stronger effect = lower value 0.942 | locus YIL073C, strain SPO22, stronger effect = lower value 0.717 | locus YIL125W, strain kgd1, stronger effect = lower value 0.953 | locus YJL134W, strain LCB3, stronger effect = lower value 0.934 | locus YJL154C, strain vps35, stronger effect = lower value 0.921 | locus YJL168C, strain set2, stronger effect = lower value 0.951 | locus YJL187C, strain SWE1 (second series), stronger effect = lower value 0.875
0.753 (active) and 1.01 (inactive): locus YJL095W, strain BCK1, stronger effect = lower value
